# Records with an inconclusive call do not appear. Entries that show only a call come without a potency. Activity calls are given as the source filed them. The call rests on the fitted dose curve; in most records, active means well fitted curve in the direction sought with a large enough effect; inconclusive means small, poorly fitted or top-dose-only effect, or another doubt; inactive means no such curve, though single readings can be large; an effect the other way counts as inactive or inconclusive. Where a SMILES comes first, the peptide text is derived from it. [ ]: non-standard residue; d: D form. pGlu = O=C1CC[C@@H](C(=O)O)N1; Thz = O=C(O)[C@@H]1CSCN1
# Molecular target: Calcium and integrin-binding protein 1 (Homo sapiens) (UniProt Q99828)
# Sequence (Q99828 whole entry, looked up): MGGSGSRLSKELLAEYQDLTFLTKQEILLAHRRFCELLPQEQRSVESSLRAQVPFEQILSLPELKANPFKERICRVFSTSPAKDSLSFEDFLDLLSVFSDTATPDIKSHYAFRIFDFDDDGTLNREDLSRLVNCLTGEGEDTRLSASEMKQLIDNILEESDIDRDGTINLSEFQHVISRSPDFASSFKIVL
# Experiment: Primary qHTS for Identification of Calcium Integrin Binding Protein 1 (CIB1) Competitor (AID 1508620);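 further: GST tagged CIB1 binding a fluorescein labelled alphaIIb integrin peptide tracer; top concentration of the series differs between compounds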
# Settings: CIB1-GST / FITC-alphaIIb peptide fluorescence polarization; series mostly up to 114 µM
# Summary of the method: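 Fluorescence polarization competition: GST-tagged CIB1 (1 uM final) preincubated with compound 15 min at room temperature, then FITC-labelled alphaIIb peptide (100 nM final) added. After 15 min at room temperature, polarization read at Ex 480/Em 540.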
row,Compound,Potency
1,CC1(C)S[C@@H]2[C@H](NC(=O)[C@H](N)c3ccc(O)cc3)C(=O)N2[C@H]1C(=O)O,inactive
2,O=C1CC[C@@H](C(=O)N2CSC[C@H]2C(=O)O)N1 ([pGlu]-[Thz]-OH),inactive
3,CC(=O)O[C@H]1C[C@@]2(C)[C@@H](C[C@@H](O)[C@H]3[C@@]4(C)CC[C@@H](O)[C@@H](C)[C@@H]4CC[C@@]32C)/C1=C(\CCC=C(C)C)C(=O)O,inactive
4,COc1cc(/C=C/C(=O)N2CCN(CC(=O)N3CCCC3)CC2)cc(OC)c1OC,inactive
5,COC(=O)[C@H]1[C@H]2C[C@@H]3c4[nH]c5cc(OC)ccc5c4CCN3C[C@H]2C[C@@H](OC(=O)/C=C/c2cc(OC)c(OC)c(OC)c2)[C@@H]1OC,inactive

# Tested on: not listed separately
# Experiment: Primary qHTS for small molecule stabilizers of the endoplasmic reticulum resident proteome: Secreted ER Calcium Modulated Protein (SERCaMP) assay (AID 1508630)
# Settings: SH-SY5Y GLuc-SERCaMP (Gaussia luciferase released on ER calcium loss) secretion, thapsigargin, luminescence; series mostly up to 38.4 µM
# Summary of the method: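 The SH-SY5Y reporter protocol was run at 3 concentrations up to 38.3 uM (primary) or 11 concentrations (follow-up): 16 h compound, 100 nM thapsigargin for 4 h, then extracellular luciferase luminescence.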
row,Compound,Potency
1,CCCCCCCCCCCCCCCCCCNC(=O)OCC(COP(=O)([O-])OCC[n+]1ccsc1)OC (stereo not drawn),inactive
2,O=C(O)[C@@H]1C[C@H](C(=O)O)N1,inactive
3,C[N+](C)(CCCCCC[N+](C)(C)CCCN1C(=O)c2cccc3cccc(c23)C1=O)CCCN1C(=O)c2cccc3cccc(c23)C1=O,inactive
4,CC(COc1ccc(/C=C/c2ccccc2)cc1)[N+](C)(C)C (stereo not drawn),inactive
5,CCCC1(C)C(C#N)(C#N)C1(C#N)C#N,inactive
6,O=C(O)CC1CC(c2ccccc2)=NO1 (stereo not drawn),inactive
7,CN(C)c1nc2c(Br)c(Br)c(Br)c(Br)c2[nH]1,inactive
8,CN1CCC[C@H]1c1cccnc1,inactive
9,O=c1[nH]c2cc(Cl)c(Cl)cc2[nH]c1=O,inactive
10,O=C(O)/C=C/C(O)c1ccc(Cl)cc1 (stereo not drawn),inactive
11,CCCCC/C=C\CC(O)/C=C/c1cccc(CC(O)CCCCO)n1 (stereo not drawn),inactive
12,CCCCCCCCCCCCCCCC(=O)NCC(COP(=O)([O-])OCC[N+](C)(C)C)OCC (stereo not drawn),inactive
13,O=C(O)[C@@H]1C[C@@H](C(=O)O)N1,inactive
14,NCCNC(=O)c1ncsc1-c1cccc(F)c1,inactive
15,C[C@@H](NC(=O)/C(C#N)=C/c1ccc(O)c(O)c1)c1ccccc1,inactive
16,O=C(O)c1cc(=O)c2ccccc2[nH]1,inactive
17,CN(C)CCCO[C@@H]1[C@H]2OC(C)(C)O[C@H]2O[C@@H]1[C@H](O)CO,inactive
18,CC1(C)C[C@@H]1C(=O)N/C(=C\CCCCSC[C@H](N)C(=O)O)C(=O)O,inactive
19,C=CC(=O)c1ccc(CCCCCC)cc1,inactive
20,O=C1O/C(=C/Br)CCC1c1cccc2ccccc12 (stereo not drawn),inactive

# Molecular target: Papain (Carica papaya) (UniProt P00784)
# Sequence (P00784 whole entry, looked up): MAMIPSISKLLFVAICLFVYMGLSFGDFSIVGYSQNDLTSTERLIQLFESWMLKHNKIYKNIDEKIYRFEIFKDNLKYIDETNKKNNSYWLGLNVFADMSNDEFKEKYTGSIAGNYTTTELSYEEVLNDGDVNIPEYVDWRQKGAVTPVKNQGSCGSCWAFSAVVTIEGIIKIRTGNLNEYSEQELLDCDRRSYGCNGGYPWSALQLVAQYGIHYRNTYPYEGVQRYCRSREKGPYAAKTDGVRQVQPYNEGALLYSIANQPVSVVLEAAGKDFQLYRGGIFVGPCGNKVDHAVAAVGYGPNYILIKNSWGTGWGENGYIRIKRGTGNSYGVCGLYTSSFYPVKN
# Experiment: Primary qHTS assay for inhibitors of the protease papain (AID 1645873);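 further: papain turnover of Z-FR-AMC read as the AMC fluorescence gain over 10 min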
# Settings: papain Z-FR-AMC cleavage, AMC fluorescence; series mostly up to 49.8 µM
row,Compound,Potency
1,Nc1ccn([C@@H]2O[C@H](CO)[C@@H](O)[C@@H]2O)c(=O)n1,inactive
2,Cc1cn([C@H]2CC(N=[N+]=[N-])[C@@H](CO)O2)c(=O)[nH]c1=O (stereo partly drawn),inactive
3,O=C(O)c1cc(=O)c2ccccc2[nH]1,inactive
4,CC(C)NCC(O)COc1cccc2ccccc12 (stereo not drawn),inactive

# Tested on: not listed separately
# Experiment: Primary qHTS for inhibitors of nuclear receptor binding SET domain protein 2 (NSD2) in an isogenic RCH-ACV NSD2 p.E1099K mutant (9B) (AID 1645876); further: nearly all actives have a fitted effect of over 70% in size; further: potency means the concentration at half of the fitted maximal effect
# Settings: RCH-ACV (leukaemia line) NSD2 E1099K (9B) viability, CellTiter-Glo, 72 h; series mostly up to 44.9 µM
row,Compound,Potency
1,C[C@H](O)[C@H](O)[C@H]1CNc2nc(N)[nH]c(=O)c2N1,inactive
2,N#C/C(=C\c1ccc(O)c(O)c1)C(=O)NCCCc1ccccc1,14.6 µM (active)
3,CC1(C)[C@@H](O[C@H]2O[C@H](C(=O)O)[C@@H](O)[C@H](O)[C@H]2O[C@@H]2O[C@H](C(=O)O)[C@@H](O)[C@H](O)[C@H]2O)CC[C@]2(C)[C@H]3C(=O)C=C4[C@@H]5C[C@@](C)(C(=O)O)CC[C@]5(C)CC[C@@]4(C)[C@]3(C)CC[C@@H]12,inactive
4,CC1(C)S[C@@H]2[C@H](NC(=O)[C@H](N)c3ccc(O)cc3)C(=O)N2[C@H]1C(=O)O,inactive
5,O=C(O)CC1CC(c2ccccc2)=NO1 (stereo not drawn),inactive
6,CN(C)c1nc2c(Br)c(Br)c(Br)c(Br)c2[nH]1,14.6 µM (active)
7,Cc1onc(-c2c(F)cccc2Cl)c1C(=O)N[C@@H]1C(=O)N2[C@@H]1SC(C)(C)[C@@H]2C(=O)O,inactive
8,COc1cc(/C=C/C(=O)CC(=O)/C=C/c2ccc(O)c(OC)c2)ccc1O,11.8 µM (active)
9,O=C1CC[C@@H](C(=O)N2CSC[C@H]2C(=O)O)N1 ([pGlu]-[Thz]-OH),inactive
10,CN1[C@@H]2CC[C@H]1CC(OC(c1ccccc1)c1ccccc1)C2 (stereo partly drawn),inactive
11,Nc1ncnc2c1c(I)cn2[C@@H]1C[C@H](N)[C@@H](O)[C@H]1O,18.4 µM (active)
12,CC(=O)O[C@H]1C[C@@]2(C)[C@@H](C[C@@H](O)[C@H]3[C@@]4(C)CC[C@@H](O)[C@@H](C)[C@@H]4CC[C@@]32C)/C1=C(\CCC=C(C)C)C(=O)O,inactive
13,CC1(C)S[C@@H]2[C@H](NC(=O)[C@H](NC(=O)N3CCN(S(C)(=O)=O)C3=O)c3ccccc3)C(=O)N2[C@H]1C(=O)O,inactive
14,COc1cc(/C=C/C(=O)N2CCN(CC(=O)N3CCCC3)CC2)cc(OC)c1OC,inactive

# Source: PubChem BioAssay (NCATS)
